# In paper PMC8384837, “Expanding the binding specificity for RNA recognition by a PUF domain”:
# Residue numbers refer to the chain shown, from its start.
# Experiments:
# Assay in all cases: yeast three-hybrid, YBZ-1, SC-Leu-His + 0.5 mM 3-AT, 4 days
# Conditions in all cases: tags: N-Gal4 AD-HA kept; label: inside an RPR1-promoter hybrid RNA with tandem MS2 sites; ssRNA
# PUM1 PUF domain R6-LYA = molecular target: T1, PUM1 PUF domain R6-LYA (Homo sapiens, UniProt Q14671 828-1176, N1043L;Q1047A)
# T1 sequence: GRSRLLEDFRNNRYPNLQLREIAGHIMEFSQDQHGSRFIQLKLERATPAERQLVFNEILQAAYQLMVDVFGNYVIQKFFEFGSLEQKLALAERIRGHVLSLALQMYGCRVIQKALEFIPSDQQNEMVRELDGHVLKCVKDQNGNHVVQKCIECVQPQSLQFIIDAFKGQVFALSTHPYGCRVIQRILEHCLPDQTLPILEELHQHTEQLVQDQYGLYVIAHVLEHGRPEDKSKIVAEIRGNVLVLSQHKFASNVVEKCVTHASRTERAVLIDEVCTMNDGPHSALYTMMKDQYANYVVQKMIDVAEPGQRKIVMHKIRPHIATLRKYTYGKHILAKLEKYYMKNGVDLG
# Method in brief: (§1)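 Repeat regions from input (SC-Leu) and selection (SC-Leu-His + 0.5 mM 3-AT) plates were PCR-amplified and Illumina-sequenced after four days of growth. The cells were strain YBZ-1 with a LexA–MS2 coat fusion and a HIS3 reporter, co-expressing Pumilio-1 PUF domain libraries and matching RNA elements from a centromeric plasmid. The interaction score is the log change in variant frequency from input to selection, taken in log2 with a pseudocount of 1 for absent variants.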
# PUM1 PUF domain R8-DYR = PUM1 PUF domain R8-DYR (Homo sapiens, UniProt Q14671 828-1176, N1122D;Q1126R)
# Method in brief: as §1
# PUM1 PUF domain R4-GYP = PUM1 PUF domain R4-GYP (Homo sapiens, UniProt Q14671 828-1176, N971G;H972Y;Q975P)
# Method in brief: as §1
# PUM1 PUF domain R3-VRH = PUM1 PUF domain R3-VRH (Homo sapiens, UniProt Q14671 828-1176, C935V;Q939H)
# Method in brief: as §1
# PUM1 PUF domain R6-RWL = molecular target: T2, PUM1 PUF domain R6-RWL (Homo sapiens, UniProt Q14671 828-1176, N1043R;Y1044W;Q1047L)
# T2 sequence: T1 sequence with L216R, Y217W, A220L
# Method in brief: as §1
# PUM1 PUF domain R6-CWL = molecular target: T3, PUM1 PUF domain R6-CWL (Homo sapiens, UniProt Q14671 828-1176, N1043C;Y1044W;Q1047L)
# T3 sequence: T1 sequence with L216C, Y217W, A220L
# Method in brief: as §1
# [1] = molecular target: PUM1 PUF domain R1-QFR R2-VFQ R7-NPG (Homo sapiens, UniProt Q14671 828-1176, S863Q;R864F;Q867R;N899V;Y900F;S1079N;N1080P;E1083G)
# Method in brief: as §1
# PUM1 PUF domain R6-KWC = molecular target: T4, PUM1 PUF domain R6-KWC (Homo sapiens, UniProt Q14671 828-1176, N1043K;Y1044W;Q1047C)
# T4 sequence: T1 sequence with L216K, Y217W, A220C
# Method in brief: as §1
# PUM1 PUF domain R3-LWI = PUM1 PUF domain R3-LWI (Homo sapiens, UniProt Q14671 828-1176, C935L;R936W;Q939I)
# Method in brief: as §1
# PUM1 PUF domain R3-SSD = PUM1 PUF domain R3-SSD (Homo sapiens, UniProt Q14671 828-1176, C935S;R936S;Q939D)
# Method in brief: as §1
# PUM1 PUF domain R4-DFR = PUM1 PUF domain R4-DFR (Homo sapiens, UniProt Q14671 828-1176, N971D;H972F;Q975R)
# Method in brief: as §1
# PUM1 PUF domain R1-GPK = PUM1 PUF domain R1-GPK (Homo sapiens, UniProt Q14671 828-1176, S863G;R864P;Q867K)
# Method in brief: as §1
# PUM1 PUF domain R1-KFV = PUM1 PUF domain R1-KFV (Homo sapiens, UniProt Q14671 828-1176, S863K;R864F;Q867V)
# Method in brief: as §1
# PUM1 PUF domain R5-AAR = PUM1 PUF domain R5-AAR (Homo sapiens, UniProt Q14671 828-1176, C1007A;R1008A;Q1011R)
# Method in brief: as §1
# PUM1 PUF domain R3-RPQ = PUM1 PUF domain R3-RPQ (Homo sapiens, UniProt Q14671 828-1176, C935R;R936P)
# Method in brief: as §1
# PUM1 PUF domain R1-TKK = PUM1 PUF domain R1-TKK (Homo sapiens, UniProt Q14671 828-1176, S863T;R864K;Q867K)
# Method in brief: as §1
# PUM1 PUF domain R8-HFL = PUM1 PUF domain R8-HFL (Homo sapiens, UniProt Q14671 828-1176, N1122H;Y1123F;Q1126L)
# Method in brief: as §1
# PUM1 PUF domain R8-KRH = PUM1 PUF domain R8-KRH (Homo sapiens, UniProt Q14671 828-1176, N1122K;Y1123R;Q1126H)
# Method in brief: as §1
# PUM1 PUF domain R8-HFP = PUM1 PUF domain R8-HFP (Homo sapiens, UniProt Q14671 828-1176, N1122H;Y1123F;Q1126P)
# Method in brief: as §1
# PUM1 PUF domain R8-PYC = PUM1 PUF domain R8-PYC (Homo sapiens, UniProt Q14671 828-1176, N1122P;Q1126C)
# Method in brief: as §1
sequence,measurement,setting,value
GGCUAGAACUAGUGGAUCCCCCGGCGCCCGGCGGCUCGAGCCCGGGUAAGUGUAAAUAGUCUGCAUGCCGCCGGGCGCCAUGCCUGCAGGUCGACUCUAGAAAACAUG,binding signal,PUM1 PUF domain R6-LYA,2.58 log2 enrichment (interaction score)
same,binding signal,PUM1 PUF domain R8-DYR,0.87 log2 enrichment (interaction score)
same,binding signal,PUM1 PUF domain R4-GYP,5.1 log2 enrichment (interaction score)
same,binding signal,PUM1 PUF domain R3-VRH,4.55 log2 enrichment (interaction score)
same,binding signal,PUM1 PUF domain R6-RWL,5.11 log2 enrichment (interaction score)
same,binding signal,PUM1 PUF domain R6-CWL,3.76 log2 enrichment (interaction score)
GGCUAGAACUAGUGGAUCCCCCGGCGCCCGGCGGCUCGAGCCCGGGUAAGUUUAAAACGUCUGCAUGCCGCCGGGCGCCAUGCCUGCAGGUCGACUCUAGAAAACAUG,binding signal,[1],6.82 log2 enrichment (interaction score)
GGCUAGAACUAGUGGAUCCCCCGGCGCCCGGCGGCUCGAGCCCGGGUAAGUGAAAAUAGUCUGCAUGCCGCCGGGCGCCAUGCCUGCAGGUCGACUCUAGAAAACAUG,binding signal,PUM1 PUF domain R6-LYA,1.91 log2 enrichment (interaction score)
same,binding signal,PUM1 PUF domain R6-KWC,6.72 log2 enrichment (interaction score)
GGCUAGAACUAGUGGAUCCCCCGGCGCCCGGCGGCUCGAGCCCGGGUAAGUGUAAGUAGUCUGCAUGCCGCCGGGCGCCAUGCCUGCAGGUCGACUCUAGAAAACAUG,binding signal,PUM1 PUF domain R3-LWI,3.8 log2 enrichment (interaction score)
same,binding signal,PUM1 PUF domain R3-SSD,2.19 log2 enrichment (interaction score)
GGCUAGAACUAGUGGAUCCCCCGGCGCCCGGCGGCUCGAGCCCGGGUAAGUGUACAUAGUCUGCAUGCCGCCGGGCGCCAUGCCUGCAGGUCGACUCUAGAAAACAUG,binding signal,PUM1 PUF domain R4-GYP,5.39 log2 enrichment (interaction score)
same,binding signal,PUM1 PUF domain R4-DFR,5.83 log2 enrichment (interaction score)
GGCUAGAACUAGUGGAUCCCCCGGCGCCCGGCGGCUCGAGCCCGGGUAAGUGUAAAUUGUCUGCAUGCCGCCGGGCGCCAUGCCUGCAGGUCGACUCUAGAAAACAUG,binding signal,PUM1 PUF domain R1-GPK,2.87 log2 enrichment (interaction score)
same,binding signal,PUM1 PUF domain R1-KFV,3.92 log2 enrichment (interaction score)
GGCUAGAACUAGUGGAUCCCCCGGCGCCCGGCGGCUCGAGCCCGGGUAAGUGUAUAUAGUCUGCAUGCCGCCGGGCGCCAUGCCUGCAGGUCGACUCUAGAAAACAUG,binding signal,PUM1 PUF domain R4-GYP,7.06 log2 enrichment (interaction score)
same,binding signal,PUM1 PUF domain R4-DFR,6.14 log2 enrichment (interaction score)
GGCUAGAACUAGUGGAUCCCCCGGCGCCCGGCGGCUCGAGCCCGGGUAAGUGUUAAUAGUCUGCAUGCCGCCGGGCGCCAUGCCUGCAGGUCGACUCUAGAAAACAUG,binding signal,PUM1 PUF domain R5-AAR,1.62 log2 enrichment (interaction score)
GGCUAGAACUAGUGGAUCCCCCGGCGCCCGGCGGCUCGAGCCCGGGUAAGUGUCAAUAGUCUGCAUGCCGCCGGGCGCCAUGCCUGCAGGUCGACUCUAGAAAACAUG,binding signal,PUM1 PUF domain R5-AAR,4.02 log2 enrichment (interaction score)
GGCUAGAACUAGUGGAUCCCCCGGCGCCCGGCGGCUCGAGCCCGGGUAAGUGUAAUUAGUCUGCAUGCCGCCGGGCGCCAUGCCUGCAGGUCGACUCUAGAAAACAUG,binding signal,PUM1 PUF domain R3-RPQ,3.45 log2 enrichment (interaction score)
GGCUAGAACUAGUGGAUCCCCCGGCGCCCGGCGGCUCGAGCCCGGGUAAGUGUAAAUCGUCUGCAUGCCGCCGGGCGCCAUGCCUGCAGGUCGACUCUAGAAAACAUG,binding signal,PUM1 PUF domain R1-GPK,4.33 log2 enrichment (interaction score)
same,binding signal,PUM1 PUF domain R1-TKK,3.92 log2 enrichment (interaction score)
GGCUAGAACUAGUGGAUCCCCCGGCGCCCGGCGGCUCGAGCCCGGGUAAGUGUAAAUGGUCUGCAUGCCGCCGGGCGCCAUGCCUGCAGGUCGACUCUAGAAAACAUG,binding signal,PUM1 PUF domain R1-GPK,0.78 log2 enrichment (interaction score)
GGCUAGAACUAGUGGAUCCCCCGGCGCCCGGCGGCUCGAGCCCGGGUAAGCGUAAAUAGUCUGCAUGCCGCCGGGCGCCAUGCCUGCAGGUCGACUCUAGAAAACAUG,binding signal,PUM1 PUF domain R8-HFL,2.79 log2 enrichment (interaction score)
same,binding signal,PUM1 PUF domain R8-DYR,3.04 log2 enrichment (interaction score)
same,binding signal,PUM1 PUF domain R8-KRH,2.93 log2 enrichment (interaction score)
same,binding signal,PUM1 PUF domain R8-HFP,6.79 log2 enrichment (interaction score)
same,binding signal,PUM1 PUF domain R8-PYC,3.77 log2 enrichment (interaction score)
